The text below walks through data of PubChem BioAssay.

Molecules are shown by their SMILES. Active and inactive are the calls of the source.

One experiment deals with Albumin (Bos taurus) (UniProt P02769). In words: bovine serum albumin binders on microarray, profiling panel, artefact control for SMM control protein annotation, biochemical, small-molecule microarray, Alexa647 label, 635/667 nm fluorescence (AID 1118).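 Further: score merges 667 nm emission intensity and signal-to-noise per printed compound spot.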 The note with it: BSA-A647 binding, fluorescence 635 nm, higher = more signal.
The nature of experiment [1]: small-molecule microarray binders of probe aXIP, primary screen, biochemical, NeuroSMM set, 635/667 nm fluorescence (AID 1119).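 Further: probe is the protein aXip251-270 applied at 1 µg/mL to compound-printed slides; binding of probe to printed compounds measured as 667 nm fluorescence plus signal to noise.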 The note with it: higher = more signal, called active from +8 up or from −8 down.
A short description of experiment [2]: small-molecule binders of probe aNOTCH3, primary screen, biochemical, small-molecule microarray, 635/667 nm fluorescence (AID 1120).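 Further: probe is a biotin-tagged antibody raised against NOTCH3 rather than NOTCH3 protein; score merges spot fluorescence near 667 nm with spot signal to noise.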 The note with it: higher = more signal.
Experiment [3] is described as follows: small-molecule binders of probe aNOTCH2, primary screen, biochemical, small-molecule microarray, 635/667 nm fluorescence (AID 1121).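 Further: score merges feature fluorescence read at 667 nm with its signal to noise.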 As to conditions: higher = more signal.
Experiment [4] addresses Carbonic anhydrase 2 (Homo sapiens) (UniProt P00918). The experiment is described as follows: CAII small-molecule binders, profiling panel, biochemical, small-molecule microarray, Alexa647-labelled CAII (AID 1122). As to conditions: CAII-A647 binding fluorescence, higher = more signal.
Experiment [5] in a line: COS7 lysate on small-molecule microarray, probe aHis, 635 nm (AID 1123).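 Further: z-score combines 667nm fluorescence intensity with signal-to-noise per printed compound spot.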 As to conditions: COS7 cell lysate, fluorescence, higher = more signal.
Experiment [6] can be described thus: compound binding in COS7 lysate, probe aLAP1, primary screen, cell lysate, small-molecule microarray (AID 1124).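 Further: lysate comes from COS7 cells expressing LAP1 and is applied at 0.3 µg/mL; score merges spot fluorescence near 667 nm with signal-to-noise over triplicate slides.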 As to conditions: probe aLAP1, fluorescence, higher = more signal.
In a further experiment the test system is Sam68 (KHDRBS1). The experiment is described as follows: Sam68 small-molecule binders, primary screen, biochemical, small-molecule microarray, 635 nm fluorescence (AID 1125).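 Further: score merges 667 nm channel intensity with signal to noise over triplicate slides.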 As to conditions: small-molecule microarray binding, higher = more signal.
Experiment [7] deals with Chordin-like protein 2 (CHRDL2). The experiment is described as follows: CHRDL2 small-molecule binders, primary screen, biochemical, small-molecule microarray, 635 nm fluorescence (AID 1126).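 Further: printed compound slides probed with Chrdl2 protein at 4 µg/mL for 1 h at 4 C; score merges 667 nm emission intensity with signal to noise over three replicate slides.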 As to conditions: small-molecule microarray binding, fluorescence 635 nm; higher = more signal.
Experiment [8] deals with Concanavalin-A (Canavalia ensiformis) (UniProt P02866). The experiment is described as follows: ConA small-molecule binders, primary screen, artefact control for SMM control protein annotation, biochemical, small-molecule microarray, Alexa647 label, 635 nm (AID 1127).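 Further: z combines 667 nm emission intensity with signal-to-noise across three replicate slides.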 As to conditions: ConA-A647 binding fluorescence, higher = more signal.
The nature of experiment [9]: anti-His antibody binders, primary screen, artefact control for SMM control protein annotation, biochemical, small-molecule microarray, 635 nm fluorescence (AID 1128).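 Further: score merges feature fluorescence with signal-to-noise for each printed compound spot.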 As to conditions: anti-His Alexa647 antibody binding, higher = more signal.
Experiment [10] has as its system Human papillomavirus type 1a E7 protein (residues 1-88). In words: HPV1a E7 small-molecule binders, primary screen, biochemical, small-molecule microarray, residues 1-88, 635 nm (AID 1129). The note with it: small-molecule microarray binding, fluorescence 635 nm; higher = more signal.
Experiment [11] addresses Focal adhesion kinase 1 (Homo sapiens) (UniProt Q05397). In words: small-molecule microarray binders of FAK, primary screen, biochemical, 635/667 nm fluorescence, BSA, DTT (AID 1130).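 Further: composite of spot emission at 667 nm and signal to noise over triplicate slides.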 The note with it: PTK2 binding, 635 nm fluorescence, higher = more signal.
For experiment [12], the system named is Fibrinogen (Alexa647-labelled). The experiment is described as follows: fibrinogen binders on compound microarrays, profiling panel, artefact control for SMM control-protein annotation, biochemical, small-molecule microarray, 635/667 nm fluorescence (AID 1131).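 Further: z-score merges 667 nm fluorescence with per-spot signal-to-noise over triplicate slides.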 The note with it: fibrinogen-A647 binding fluorescence, higher = more signal.
For experiment [13], the target named is Follistatin (Homo sapiens) (UniProt P19883). In words: follistatin binders on small-molecule microarrays, primary screen, biochemical, small-molecule microarray, 635/667 nm fluorescence (AID 1132). As to conditions: FST binding, 635 nm fluorescence, higher = more signal.
For experiment [14], the target named is Fibroblast growth factor 2 (Homo sapiens) (UniProt P09038). In words: FGF2 binders on small-molecule microarrays, primary screen, biochemical, small-molecule microarray, 635/667 nm fluorescence (AID 1133). As to conditions: small-molecule microarray binding, FGF2, fluorescence 635/667; higher = more signal.
The nature of experiment [15]: mitochondrial membrane potential change in A549 cells, profiling panel, cell-based, JC-1 fluorescence, basal, 24 h, 100 nL (AID 1138).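 Further: A549 lung adenocarcinoma cells under basal conditions with no added stimulus; test concentration not given here.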 As to conditions: higher = more signal.
The next experiment concerns Lefty1. In words: Lefty1 binders on small-molecule microarrays, primary screen, biochemical, small-molecule microarray, 635/667 nm fluorescence (AID 1139). As to conditions: small-molecule microarray binding, fluorescence 635/667; higher = more signal.
For experiment [16], the system named is wheat germ agglutinin (Triticum aestivum), Alexa647-labelled. The experiment is described as follows: wheat germ agglutinin binders on compound microarrays, profiling panel, artefact control for SMM control-protein annotation, biochemical, small-molecule microarray, 635/667 nm fluorescence (AID 1140).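 Further: score merges 667 nm feature emission with signal to noise over triplicate slides.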 As to conditions: WGA-A647 binding, 635 nm fluorescence, higher = more signal.

For experiment [17], the target named is Luciferin 4-monooxygenase (Photinus pyralis) (UniProt P08659). In words: firefly luciferase enzyme inhibitors, primary screen, biochemical, luminescence, purified enzyme, 2006 set (AID 1141).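 Further: cell-free assay with purified firefly luciferase at 100 ng per well in PBS; test concentration not given here.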 The note with it: SteadyGlo luminescence, 30 min, higher = more signal, called active from +8 up or from −8 down.
Chain of Luciferin 4-monooxygenase (Photinus pyralis) (P08659 whole entry, looked up): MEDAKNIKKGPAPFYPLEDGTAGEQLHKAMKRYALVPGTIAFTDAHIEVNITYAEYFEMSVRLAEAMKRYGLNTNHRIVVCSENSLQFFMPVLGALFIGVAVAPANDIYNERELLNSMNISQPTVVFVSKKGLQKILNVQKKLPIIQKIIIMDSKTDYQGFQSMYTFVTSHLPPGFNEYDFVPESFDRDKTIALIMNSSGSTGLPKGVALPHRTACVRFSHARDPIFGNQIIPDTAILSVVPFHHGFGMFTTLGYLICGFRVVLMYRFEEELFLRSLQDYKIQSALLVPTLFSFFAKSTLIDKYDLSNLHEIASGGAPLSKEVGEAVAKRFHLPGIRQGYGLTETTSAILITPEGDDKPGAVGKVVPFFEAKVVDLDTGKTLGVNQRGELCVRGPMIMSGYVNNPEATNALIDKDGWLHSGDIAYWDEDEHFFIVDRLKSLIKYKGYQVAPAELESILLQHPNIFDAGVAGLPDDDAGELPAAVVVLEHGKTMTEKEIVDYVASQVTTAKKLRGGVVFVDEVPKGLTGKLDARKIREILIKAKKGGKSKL

Chain of Fibroblast growth factor 2 (Homo sapiens) (P09038 whole entry, looked up): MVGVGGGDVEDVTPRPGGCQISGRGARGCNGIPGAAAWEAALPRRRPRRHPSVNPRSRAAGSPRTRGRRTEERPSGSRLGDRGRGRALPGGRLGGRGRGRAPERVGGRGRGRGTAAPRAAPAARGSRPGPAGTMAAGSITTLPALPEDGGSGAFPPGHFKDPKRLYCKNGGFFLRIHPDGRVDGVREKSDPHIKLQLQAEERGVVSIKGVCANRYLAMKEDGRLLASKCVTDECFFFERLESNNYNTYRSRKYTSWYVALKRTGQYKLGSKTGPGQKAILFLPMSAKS
Chain of Albumin (Bos taurus) (P02769 whole entry, looked up): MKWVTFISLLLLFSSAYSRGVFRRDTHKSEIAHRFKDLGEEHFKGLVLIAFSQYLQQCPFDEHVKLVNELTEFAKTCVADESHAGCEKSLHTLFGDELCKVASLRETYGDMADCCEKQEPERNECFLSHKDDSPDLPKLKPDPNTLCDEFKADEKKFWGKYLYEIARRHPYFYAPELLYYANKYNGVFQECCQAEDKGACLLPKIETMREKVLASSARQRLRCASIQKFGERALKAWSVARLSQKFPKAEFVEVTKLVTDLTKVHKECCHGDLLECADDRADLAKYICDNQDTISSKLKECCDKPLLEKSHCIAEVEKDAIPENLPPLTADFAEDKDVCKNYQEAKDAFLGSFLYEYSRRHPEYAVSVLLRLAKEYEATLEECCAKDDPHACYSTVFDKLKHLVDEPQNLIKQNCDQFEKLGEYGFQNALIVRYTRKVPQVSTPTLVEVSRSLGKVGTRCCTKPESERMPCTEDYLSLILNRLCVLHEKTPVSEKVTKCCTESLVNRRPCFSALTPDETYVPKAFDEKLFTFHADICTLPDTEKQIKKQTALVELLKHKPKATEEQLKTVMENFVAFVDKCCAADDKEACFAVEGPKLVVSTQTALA
Chain of Focal adhesion kinase 1 (Homo sapiens) (Q05397 whole entry, looked up): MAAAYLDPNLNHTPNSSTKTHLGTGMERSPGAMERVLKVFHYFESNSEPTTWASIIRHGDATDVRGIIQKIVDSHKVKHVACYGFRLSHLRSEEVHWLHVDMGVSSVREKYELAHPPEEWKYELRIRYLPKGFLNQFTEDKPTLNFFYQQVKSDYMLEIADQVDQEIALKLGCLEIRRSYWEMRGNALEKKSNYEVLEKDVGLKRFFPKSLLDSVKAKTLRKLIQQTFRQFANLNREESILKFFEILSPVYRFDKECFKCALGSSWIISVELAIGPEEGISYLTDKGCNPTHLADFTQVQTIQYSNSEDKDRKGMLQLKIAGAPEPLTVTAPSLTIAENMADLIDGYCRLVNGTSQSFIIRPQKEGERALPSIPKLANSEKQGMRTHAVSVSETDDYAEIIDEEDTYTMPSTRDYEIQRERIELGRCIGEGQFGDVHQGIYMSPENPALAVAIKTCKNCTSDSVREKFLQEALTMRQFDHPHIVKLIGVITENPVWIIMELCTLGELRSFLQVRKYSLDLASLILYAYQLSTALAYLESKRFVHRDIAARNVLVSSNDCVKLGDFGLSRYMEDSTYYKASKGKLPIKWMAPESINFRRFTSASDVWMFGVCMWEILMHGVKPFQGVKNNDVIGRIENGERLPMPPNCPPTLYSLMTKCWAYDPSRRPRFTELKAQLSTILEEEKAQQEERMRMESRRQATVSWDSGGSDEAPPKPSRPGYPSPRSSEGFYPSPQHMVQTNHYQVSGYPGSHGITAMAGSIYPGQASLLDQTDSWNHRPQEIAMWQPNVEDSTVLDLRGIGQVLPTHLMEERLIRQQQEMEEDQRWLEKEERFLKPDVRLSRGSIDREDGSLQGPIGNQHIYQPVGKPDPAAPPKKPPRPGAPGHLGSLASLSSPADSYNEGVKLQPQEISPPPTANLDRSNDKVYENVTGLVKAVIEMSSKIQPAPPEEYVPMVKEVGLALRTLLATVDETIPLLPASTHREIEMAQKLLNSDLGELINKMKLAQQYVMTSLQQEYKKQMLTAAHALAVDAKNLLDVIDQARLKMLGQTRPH
Chain of Follistatin (Homo sapiens) (P19883 whole entry, looked up): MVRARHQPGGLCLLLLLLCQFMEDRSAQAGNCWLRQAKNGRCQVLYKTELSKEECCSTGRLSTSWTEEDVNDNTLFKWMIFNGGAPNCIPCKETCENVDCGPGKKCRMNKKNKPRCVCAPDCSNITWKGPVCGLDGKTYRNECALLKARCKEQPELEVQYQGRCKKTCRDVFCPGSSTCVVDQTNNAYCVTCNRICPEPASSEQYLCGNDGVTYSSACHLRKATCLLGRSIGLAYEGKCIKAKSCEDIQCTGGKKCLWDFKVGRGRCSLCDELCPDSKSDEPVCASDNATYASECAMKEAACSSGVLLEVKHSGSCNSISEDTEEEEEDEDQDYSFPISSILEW
Chain of Concanavalin-A (Canavalia ensiformis) (P02866 whole entry, looked up): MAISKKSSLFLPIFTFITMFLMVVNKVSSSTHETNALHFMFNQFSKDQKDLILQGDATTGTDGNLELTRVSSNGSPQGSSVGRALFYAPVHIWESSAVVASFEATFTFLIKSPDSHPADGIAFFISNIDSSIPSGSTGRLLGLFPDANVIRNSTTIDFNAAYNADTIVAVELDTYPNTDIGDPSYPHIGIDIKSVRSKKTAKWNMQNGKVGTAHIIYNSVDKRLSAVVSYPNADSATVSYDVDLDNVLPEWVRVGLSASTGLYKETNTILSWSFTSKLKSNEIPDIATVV

Regarding `CCC[C@@H]1C[C@@]1(CCC)[C@@H](NC(=O)c1ccccc1)c1cccc(Cl)c1`, the composite z-score was 0.941 with Albumin (Bos taurus); 1.38 in experiment [2]; 0.808 in experiment [3]; 0.326 in experiment [4]; 2.63 in experiment [5]; 0.245 in experiment [6]. In addition, the composite z-score was 1.33 in the experiment on Sam68 (KHDRBS1); 0.0667 in experiment [7]; 0.954 in experiment [8]; 1.52 in experiment [9]; 1.17 in [10]; 0.535 in experiment [11]. Besides, the composite z-score was 0.596 in [12]; 0.219 in experiment [13]; -0.331 in experiment [14]; -0.544 with Lefty1; 1.11 in [16]. Also, the composite Z-score in [1] was 0.432 (inactive). Moreover, the z-score in [15] is 0.349; in experiment [17], 0.841 (inactive).

As to `COc1cc2c(cc1OC)CN(C(=O)[C@@H]1[C@H]3C(=O)O[C@H](c4ccccc4)[C@H](c4ccccc4)N3[C@H](c3ccccc3OCCO)[C@@]13C(=O)Nc1ccc(C#CCCO)cc13)CC2`, the composite z-score was 0.641 with Albumin (Bos taurus); 0.0556 in experiment [2]; -0.0878 in [3]; 0.402 in experiment [4]; 1.88 in experiment [5]; 0.681 in experiment [6]. In addition, the composite z-score was 1.29 in the experiment on Sam68 (KHDRBS1); 0.352 in [7]; 1.14 in [8]; 1.94 in experiment [9]; 1.15 in experiment [10]; 0.222 in experiment [11]. Moreover, the composite z-score in experiment [12] worked out at 0.966; in experiment [13], 1.27; in [14], 0.409; in the experiment with Lefty1, 0.904; in experiment [16] it was 0.988. For the same compound, in experiment [1], the composite Z-score is 0.252 (inactive). For the same compound, the z-score in experiment [15] is -0.426; in [17] it was -0.785 (inactive).

On to `COCC(=C=CC[C@@H](O)c1cccc(OCCO)c1)C[C@@H](O)c1ccccn1`, for which the composite z-score with Albumin (Bos taurus) is 0.254; in experiment [2], 0.0979; in experiment [3], -0.14; in experiment [4], 0.744; in experiment [5], 0.486; in [6], 1.73. For the same compound, the composite z-score with Sam68 (KHDRBS1) was 0.338; in experiment [7], 0.188; in [8], 0.218; in experiment [9] it was -0.252; in [10] it was 0.467; in experiment [11], -0.32. Further, the composite z-score was 0.263 in experiment [12]; 0.868 in experiment [13]; 0.392 in experiment [14]; 1.24 in the experiment with Lefty1; 0.0688 in experiment [16]. Moreover, the composite Z-score in experiment [1] was 0.745 (inactive). Besides, the z-score was 1.53 in experiment [15] and -1.16 (inactive) in experiment [17].

On to `CCC(CC)C(O)C1C=CC2C(=O)NC(=O)C2N1Nc1ccccn1` (stereo not given), for which the composite z-score with Albumin (Bos taurus) was 0.958; in experiment [2], -0.0219; in experiment [3] it was -0.0438; in experiment [4] it was 0.763; in experiment [5] it was 0.864; in [6] it was -0.019. For the same compound, the composite z-score in the experiment with Sam68 (KHDRBS1) is 0.0905; in experiment [7], 0.416; in experiment [8], 0.228; in experiment [9], 0.823; in experiment [10] it was -0.0365; in [11], 0.268. The composite z-score is -0.206 in [12]; 0.872 in [13]; 0.0277 in experiment [14]; -0.0021 with Lefty1; 0.0789 in [16]. Besides, in experiment [1], the composite Z-score is -0.248 (inactive). Besides, the z-score in [15] is 0.693; in experiment [17], -0.0791 (inactive).

On to `CC(=O)NCCCC[C@@H]1NC(=O)[C@H]2C[C@@H](C(=O)NCCCCCCNC(=O)CS)[C@@H](c3ccc(O)cc3)N2C1=O`, for which the composite z-score with Albumin (Bos taurus) was -1.4; in experiment [2] it was -0.216; in [3] it was -0.185; in experiment [4], 0.727; in experiment [5], 2.68; in experiment [6], 0.0073. The composite z-score in the experiment with Sam68 (KHDRBS1) is 0.0719; in experiment [7], -0.205; in experiment [8], -0.366; in experiment [9], 2.48; in [10] it was 0.432; in [11], 0.458. The composite z-score in [12] is -0.397; in experiment [13] it was -0.409; in [14], 0.141; with Lefty1 it was -0.712; in [16], 0.485. In addition, the composite Z-score in experiment [1] is 0.239 (inactive). The z-score in experiment [15] was -1.08; in experiment [17] it was -0.644 (inactive).

On to `COCCOC(=O)N1C(=O)[C@@]2(c3cc(C#CC4(O)CCCCCC4)ccc31)[C@H](c1ccccc1OCCO)N1[C@H](c3ccccc3)[C@H](c3ccccc3)OC(=O)[C@H]1[C@@H]2C(=O)N1CCN(c2ncccn2)CC1`, for which the composite z-score in the experiment with Albumin (Bos taurus) was 0.781; in experiment [2], -0.0313; in [3], -0.0432; in experiment [4], 0.596; in [5] it was 1.12; in experiment [6] it was 0.384. Further, the composite z-score is 1.29 in the experiment on Sam68 (KHDRBS1); 0.336 in experiment [7]; 1.09 in experiment [8]; 0.701 in [9]; 1.05 in experiment [10]; 0.782 in experiment [11]. For the same compound, the composite z-score in experiment [12] amounted to 0.662; in experiment [13], 1.19; in [14] it was 0.846; with Lefty1 it was 0.702; in experiment [16] it was 0.764. For the same compound, the composite Z-score in experiment [1] was -0.291 (inactive). The z-score in [15] is -1.13; in experiment [17], -1.04 (inactive).
